Tgondii IFNg: blocks Toxoplasma gondii growth in the presence of IFN-gamma | Toxoplasma gondii growth in IFN-gamma-treated host cells; active compounds read low | activity change, negative = inhibition, % (test concentration not listed) | 3.8% of 69,000 active | AID 1259416; in the data active = activity change below about -70%, passing the limit was not always enough;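 also: host cells are HeLa cells infected with Toxoplasma gondii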
Numbers without * were called inactive; i = inactive; ! = not active in a repeat. Many of the other results were omitted from the sample, so hits are more common in it than they were.

SMILES | Tgondii IFNg
COc1cc(Br)c(-c2cc3ccccc3oc2=O)cc1OC | -86.3*
CSc1ccc(C2c3[nH]c4ccccc4c3CCN2C(=O)c2ccncc2)cc1 (stereo not given) | 309.0
Cc1cccc(NC(=O)C(=O)NCCc2csc(-c3cccc(F)c3)n2)c1C | -21.1
Cn1ccnc1-c1ccc(N2CCN(C/C=C/c3ccccc3)CC2)nn1 | 12.8
CN[C@H](C(=O)N[C@H](C(=O)N(C)[C@H](/C=C(\C)C(=O)O)C(C)C)C(C)(C)C)C(C)(C)c1ccccc1 | -71.3*
Cc1nc2cc(N3CCC(C(=O)N4CCC(N5CCCCC5)CC4)CC3)cnc2nc1C | -32.9
N#CCN1CCC2(CC1)CC(C(=O)N1CCOCC1)c1ccccc12 (stereo not given) | 7.2
COc1ccc(CNC(=O)[C@@H]2C[C@H](NC(=O)C3CCC3)CN2C)cc1OC | 4.2
COCC(=O)N1CCC(N(C)Cc2cccnc2)CC1C(=O)O (stereo not given) | 160.4
Fc1ccc(CN2CCO[C@H]3[C@H]2CC[C@H]3OCCCn2cccn2)cc1 | -94.2*
COc1ccc(-c2nc(C(=O)NC(C)CN3CCOCC3)cs2)cc1 (stereo not given) | 25.9
CCOc1ccc(NC(=O)Cn2ncc3c(N4CCC(C)CC4)ncnc32)cc1 | -30.8
OCC1(CCc2ccccc2)CCN(c2nccc(N3CCC(O)C3)n2)CC1 (stereo not given) | -13.0
N#Cc1ccc(C#CCOC(=O)Nc2ccc(OC(F)(F)F)cc2)cc1 | 34.4
O=C(CN1CCC(c2nc3ccccc3[nH]2)CC1)N1CCCc2ccccc21 | -6.6
Cc1cccc(C(=O)NCCc2csc(-c3ccc(Cl)cc3)n2)c1 | -46.1
C=CCOc1ccc(Cl)cc1CN1CCOC(CN)C1 (stereo not given) | -5.8
Cn1cc(C(CNC(=O)Nc2ccc(Br)cc2F)c2cccnc2)c2ccccc21 (stereo not given) | i
O=C1CC[C@@H](NCC2=COCCO2)[C@H](c2ccccc2F)N1 | -37.2
Cc1oc(-c2ccccc2Cl)cc1C(=O)N1CCCCC1CO (stereo not given) | -44.9
OC(CNC1Cc2ccccc2C1)COc1ccc(F)cc1 (stereo not given) | -39.7
COc1ccccc1C(=O)NCCc1csc(-c2ccc(F)cc2)n1 | -93.1*
COc1ccc(CC(=O)NCCc2csc(-c3cccc(F)c3)n2)cc1OC | 58.5
Cc1ccc(NC(=O)Cn2c(=O)cc(-c3nc(C)no3)c3ccccc32)c(F)c1 | 9.5
CCC(=O)Nc1cccc(Oc2nc(Nc3ccc(N4CCN(C)CC4)cc3OC)ncc2Cl)c1 | -18.7
SMILES | Tgondii IFNg
CNC(=O)c1ccc(-c2nc(CN3CCN(S(C)(=O)=O)CC3)c(C)o2)cc1 | -8.2
COc1ccc(CN2CCC3(CC(C(=O)NCC(C)C)=NO3)C2)cc1 (stereo not given) | 4.5
CC(C)NC(=O)N1Cc2cc(C(=O)NC3CCC3)nc(-c3cccc(-c4cncnc4)c3)c2[C@@H]1CCO | 4.9
Cc1ccc(-c2nc(C)c(CCNC(=O)C(=O)Nc3ccccc3F)s2)cc1 | -18.4
Cn1cnnc1Sc1nc2c(c(=O)n(C)c(=O)n2C)n1C | -1.2
Fc1cccc(-c2nc3c(c(NC4CC4)n2)CNCC3)c1 | -86.1*
COc1cccc(N(Cc2nc(-c3cccc(Cl)c3)oc2C)S(=O)(=O)c2ccccc2)c1 | -35.0
CCc1cccc(NC(=O)CCC(=O)NC(C)c2ncn[nH]2)c1 (stereo not given) | 0.5
CN(Cc1ccccc1)C(=O)c1cc2cccnc2n(Cc2ccccc2)c1=O | 16.4
COc1ccc2c(Oc3ccc(NC(=O)c4c(C)n(CC(C)(C)O)n(-c5ccccc5)c4=O)nc3)ccnc2c1 | -73.3*
Cc1cc(C#N)cc(C)c1Oc1nc(Nc2ccc(C#N)cc2)nc(N)c1Br | -85.6*
Cc1cc(C(C)(C)C)oc1C(=O)N1CCC(C(=O)c2nccs2)CC1 | -47.3
CCCc1nc(C)cc(-c2ccc(OC)nc2)n1 | 18.1
COc1ccc(Cl)cc1C(=O)NCCc1csc(-c2ccc(F)cc2)n1 | -83.5*
COc1cccc(CN2CCCC(c3ccc4c(NCc5cccc(C)n5)n[nH]c4n3)C2)c1 (stereo not given) | -83.4*
CCCCOc1ccc2c(=O)c(-c3cc(C(=O)OC)oc3C)c(C(F)(F)F)oc2c1C | -108.0*
CNC(=O)c1ccc(-c2nc(CN3CCN(S(=O)(=O)c4ccc(C)cc4C)CC3)c(C)o2)cc1 | -65.7
O=C(c1cn[nH]n1)N(CCCn1ccnc1)Cc1ccncc1 | -1.7
Cn1cnc2c1C(C(=O)O)CN(C(=O)c1ccc3c(c1)OCO3)C2 (stereo not given) | 11.0
O=S(=O)(NCc1ccccc1)N(Cc1ccccc1Cl)C1CC1 | -7.9
Cc1nnsc1C(=O)Nc1cccc(N)c1 | 1.6
COc1ccc(NC(=O)c2nnn(Cc3nc(-c4ccc(Cl)cc4)oc3C)c2C)cc1 | -18.6
COc1ccc(-c2nc(C)c(CCNS(=O)(=O)c3ccc(OC)cc3)s2)cc1 | i
COc1ccc(C2(CNS(=O)(=O)c3ccccc3)CCCC2)cc1OC | -11.7
